# GDH-TPI counter-1: inhibits GDH-TPI coupling enzymes, artifact for Mtb FBA screen. GDH-TPI coupled enzyme counterscreen, NADH absorbance. inhibition, % at 4.8 µM. hit rate 1.2% among 360,000. AID 588335; in the data active = inhibition above about 30%;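 note: 0% = DMSO wells and 100% = wells lacking the enzyme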
# 3CLpro inhibitor: SARS-CoV 3CLpro protease inhibition; hit rate 0.14% among 290,000; recombinant SARS-CoV 3CLpro, quenched FRET peptide cleavage; AID 1706; P0C6X7; inhibition, % at 6 µM; in the data active = inhibition above about 12%
# FadD28 FP inh: M. tuberculosis FadD28 bisubstrate binding inhibition; AID 588549; inhibition, % at 12.5 µM; hit rate 0.22% among 360,000; FadD28 bisubstrate probe binding, fluorescence polarization; in the data active = inhibition above about 8.5%, passing the limit was not always enough
# Mtb FBA inh: inhibitors of M. tuberculosis fructose-bisphosphate aldolase; hit rate 2.3% among 360,000; P9WQA3; inhibition, % at 1 µM; purified M. tuberculosis FBA, fluorescence read-out;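 note: 0% = vehicle and 100% = reference inhibitor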
# Target sequence (P9WQA3 whole entry, looked up): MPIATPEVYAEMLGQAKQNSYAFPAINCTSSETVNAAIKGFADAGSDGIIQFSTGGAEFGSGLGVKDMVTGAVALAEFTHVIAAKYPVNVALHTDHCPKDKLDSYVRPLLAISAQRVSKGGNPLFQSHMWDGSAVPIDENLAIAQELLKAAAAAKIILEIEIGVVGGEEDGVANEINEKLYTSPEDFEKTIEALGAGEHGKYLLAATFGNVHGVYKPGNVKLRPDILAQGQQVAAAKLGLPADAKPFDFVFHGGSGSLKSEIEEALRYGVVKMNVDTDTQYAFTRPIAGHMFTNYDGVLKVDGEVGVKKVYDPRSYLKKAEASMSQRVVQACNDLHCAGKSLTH
# BioA inh: blocks M. tuberculosis BioA enzyme activity | purified M. tuberculosis BioA enzyme, plate reader | inhibition, % at 9.99 µM | hit rate 0.096% among 360,000 | AID 602481; in the data active = inhibition above about 40%
# Mtb FBA inh conf: Mtb FBA inhibition, confirmed; shares compounds with Mtb FBA inh; purified M. tuberculosis FBA, fluorescence read-out; inhibition, % at 1 µM; AID 651616; hit rate 78% among 5,600;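 note: 0% = vehicle wells and 100% = reference inhibitor wells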
# GDH-TPI counter-2: counter-screen for M. tuberculosis FBA inhibitors: GDH-TPI coupled enzyme inhibition; shares compounds with Mtb FBA inh; GDH-TPI coupled enzyme counterscreen, fluorescence; inhibition, % at 1 µM; hit rate 81% among 5,600; in the data active = inhibition above about 10%
# The depositor's hits bear a star; . = no result given; + = active, no number. The list is not random: actives were taken first. Their share in the collection is about 3.1%. Cut-off read from the data, not from the text of the source, unless noted: active = inhibition above about 27%; inactive = the rest.
SMILES,GDH-TPI counter-1,3CLpro inhibitor,FadD28 FP inh,Mtb FBA inh,BioA inh,Mtb FBA inh conf,GDH-TPI counter-2
COc1ccc(C2=NN3C(C2)c2ccccc2OC3c2cccs2)cc1 (configuration not stated),4,2,-2,60*,.,28*,23*
Cn1cncc1C#Cc1ccc2cc(C3(O)CCCCC3)oc(=O)c2c1,7,.,2,4,6,.,.
CCSc1nnc(-c2ccc(S(=O)(=O)N3CCCC3)cc2)n1C,3,-4,-1,33*,0,-2,-8
C[C@H]1CN([C@@H](C)CO)C(=O)c2cccc(NC(=O)Nc3ccc4c(c3)OCO4)c2O[C@@H]1CN(C)Cc1ccc(Oc2ccccc2)cc1,.,.,.,.,-1,.,.
O=C(CCCN1C(=O)/C(=C\c2cccs2)SC1=S)Nc1ccc(O)cc1C(=O)O,12,3,3,-13,6,.,.
CCS(=O)(=O)Nc1ccc(C2=NN(C(=O)c3ccco3)C(c3cccc(F)c3)C2)cc1 (configuration not stated),24,2,-8,5,.,.,.
CC1(C)Cc2nc(N3CCCC3)c(C#N)cc2CO1,7,2,-2,110*,.,66*,50*
c1ccc2nc3[nH]cnc3nc2c1,21,-8,-1,42*,-2,154*,101*
CCN1C(=O)c2cccc3c(S(=O)(=O)NCC4CCCO4)ccc1c23 (configuration not stated),0,4,-4,19,.,.,.
COc1ccc(C(=O)c2c(-c3ccc(OC)cc3)oc3ccccc23)cc1,5,.,-1,1,-5,.,.
C=CCn1c(SCC(=O)Nc2sc(C)c(C)c2C(=O)OCC)nnc1-c1sc(N)nc1C,11,3,0,-1,-2,.,.
COc1cccc(-c2nn(C)c3sc(C(=O)NCc4ccccn4)cc23)c1,20,6,-2,80*,-1,0,-2
COc1cccc(S(=O)(=O)Nc2ccc3c(c2)[C@H]2C[C@@H](CC(=O)NCCc4ccccc4)O[C@@H](CO)[C@H]2O3)c1,.,.,.,.,1,.,.
CCCCN(CCCNC(=O)c1c(C)cc(=O)oc1C)c1ccccc1,5,3,1,-1,.,.,.
CC1=CC(C/C(C)=C/COc2ccc3ccc(=O)oc3c2)OC1=O (configuration not stated),13,.,0,48*,5,54*,44*
CCC(NC(=O)Cc1c(C)c2c(cc(C)c3c(C)c(C)oc32)oc1=O)C(=O)O (configuration not stated),30,-4,-2,37*,.,193*,179*
CCc1cc(=O)oc2cc(C)cc(OCC(=O)NC3CCN(Cc4ccccc4)CC3)c12,15,2,0,40*,-1,1,3
O=C(COc1ccc2c3c(c(=O)oc2c1)CCCC3)NCCN1CCOCC1,15,-3,-1,48*,0,-1,-2
O=C(Cc1ccccn1)NCC[C@H]1CC[C@@H](NS(=O)(=O)c2ccccc2)[C@H](CO)O1,.,.,.,.,1,.,.
Cc1ccc2c(N)c(C)ccc2c1,13,-7,0,49*,-2,-2,-6
COc1ccc(/C=C/c2nc3ccccc3n2Cc2ccccc2OC)cc1,17,1,-5,17,.,.,.
CCCc1cc(=O)oc2cc(C)cc(OCC(=O)NCCN3CCOCC3)c12,2,1,-3,67*,0,0,-4
O=c1[nH]c2cc3c(cc2cc1C(c1nnnn1CC1CCCO1)N1CCCC1)OCO3 (configuration not stated),21,-2,1,29*,.,+,+
O=C(Cc1ccccn1)NCC[C@@H]1CC[C@H](NS(=O)(=O)c2ccc(F)cc2)[C@H](CO)O1,.,.,.,.,-2,.,.
Cc1ccc2[nH]c3c(=O)n(CCCN4CCOCC4)cnc3c2c1,8,1,-2,13,-1,.,.
SMILES,GDH-TPI counter-1,3CLpro inhibitor,FadD28 FP inh,Mtb FBA inh,BioA inh,Mtb FBA inh conf,GDH-TPI counter-2
COc1ccc(-c2cc3ccc(OC)cc3cn2)cc1,1,.,-1,46*,1,0,-3
C[C@H](CO)N1C[C@H](C)[C@@H](CN(C)Cc2ccccc2)Oc2ncc(Br)cc2C1=O,.,.,.,.,4,.,.
CCOc1ccc(C2C=C(c3ccc(F)cc3)Nc3ncnn32)cc1 (configuration not stated),14,-1,-4,31*,1,146*,100*
C[C@H](CO)N1C[C@H](C)[C@H](CN(C)S(=O)(=O)c2ccc(F)cc2)Oc2ccc(NC(=O)CCCN(C)C)cc2C1=O,.,.,.,.,6,.,.
COC(=O)C1=CN(Cc2ccc(OC)cc2)C=C(C(=O)OC)C1c1cccs1,-2,-5,-7,71*,.,7,7
COc1cccc(S(=O)(=O)N(C)C[C@H]2Oc3ncc(C#CCN(C)C)cc3C(=O)N([C@@H](C)CO)C[C@H]2C)c1,.,.,.,.,-3,.,.
COC(=O)c1sc2ccccc2c1N,1,2,-3,79*,0,+,+
CC(C)c1nc2oc3c(NCc4ccccn4)ncnc3c2c2c1COC(C)(C)C2,-7,.,-4,8,-1,.,.
O=C(O)CCC(=O)Nc1nc2nc(-c3ccccc3)cc(-c3ccccc3)n2n1,36*,1,-5,98*,2,85*,98*
c1ccc(-c2nnc(-c3ccco3)o2)cc1,4,2,0,42*,0,64*,49*
O=c1c(-c2ccccc2)coc2c(CN3CCCC3)c(O)ccc12,15,0,-2,82*,1,145*,123*
Cc1cc(OCC(=O)NC2CC2)c2c(C)c(C)c(=O)oc2c1,14,-1,-2,76*,0,53*,45*
CC=Cc1ccc2n(c1=O)C[C@@H]1[C@@H](CO)[C@H](C(=O)NCC(F)(F)F)[C@H]2N1C(=O)C1CCC1 (mixture of isomers),.,.,.,.,-2,.,.
COc1cccc(-c2c(-c3cc(OC)cc(OC)c3)n(C)c3ccc(-c4cccc5[nH]ccc45)cc23)c1,25,.,-2,54*,-1,+,+
CC(=O)c1cccc(OC(=O)C2=CC=CN3CCS(=O)(=O)N=C23)c1,12,.,-1,44*,-2,146*,152*
O=C(NCc1ccco1)c1cc(-c2cccs2)nc2ccccc12,17,0,-7,79*,.,9,-5
COc1ccc(S(=O)(=O)N2CCN(Cc3ccc(OC)c(OC)c3)CC2)cc1,7,7,-1,29*,-1,40*,42*
C[C@H]1CN([C@@H](C)CO)C(=O)c2cc(NC(=O)Nc3ccc(C(F)(F)F)cc3)ccc2O[C@@H]1CN(C)S(C)(=O)=O,.,.,.,.,6,.,.
